# PLK1 kinase inh: human PLK1 kinase inhibitors, primary screen, biochemical, TR-FRET; recombinant PLK1 kinase, TR-FRET peptide phosphorylation; 97,000 compounds, 0.53% hits; inhibition, % at 10 µM;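 active = inhibition of 50% or more in the single-concentration screen; inactive = inhibition below 50%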;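 note: 0% = DMSO max control and 100% = H-89 dihydrochloride min control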
# CYP2C9 inhib: blockers of cytochrome P450 2C9 activity – biochemical, luminescence, ADME assay, primary screen | P11712 | CYP2C9 Supersomes, luciferin-H conversion | inhibition, % at 5 µM | 96,000 compounds, 20% hits;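 active = blocking of liver enzyme CYP2C9 beyond about 50% at 5 µM, limit read from the data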
# Target sequence (P11712 whole entry, looked up): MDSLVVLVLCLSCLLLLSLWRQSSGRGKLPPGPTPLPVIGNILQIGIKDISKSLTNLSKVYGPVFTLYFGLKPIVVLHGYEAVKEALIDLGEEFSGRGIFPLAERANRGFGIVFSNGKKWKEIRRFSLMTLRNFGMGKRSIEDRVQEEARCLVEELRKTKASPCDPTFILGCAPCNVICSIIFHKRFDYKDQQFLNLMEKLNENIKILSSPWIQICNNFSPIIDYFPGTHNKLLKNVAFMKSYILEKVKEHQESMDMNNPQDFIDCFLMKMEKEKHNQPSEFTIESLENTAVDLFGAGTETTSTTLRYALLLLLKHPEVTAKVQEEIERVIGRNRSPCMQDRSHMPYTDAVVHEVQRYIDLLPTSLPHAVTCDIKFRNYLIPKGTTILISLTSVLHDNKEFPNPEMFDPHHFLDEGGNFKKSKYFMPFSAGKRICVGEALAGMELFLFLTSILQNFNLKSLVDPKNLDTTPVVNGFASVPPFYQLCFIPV
# CYP2C19 activ: human CYP2C19 activators, primary screen, biochemical, luminescence; Cytochrome P450 2C19 (Homo sapiens), P33261; recombinant CYP2C19, luciferin-H EGE luminescence; active compounds read high; 0 = fully inhibited enzyme, 1 = untreated enzyme; activation factor at 5 µM; 96,000 tested, under 10 active; AID 1025, 2008;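 active = activation factor of at least 2 at 5 µM in the primary screen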;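 note: 0 = wells with 2.5 mM tranylcypromine and 1 = vehicle-only wells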
# CYP2C19 inh: blockers of cytochrome P450 2C19 activity – biochemical, luminescence, ADME assay, primary screen. P33261. CYP2C19 Supersomes, luciferin-H EGE luminescence, 30 min. inhibition, % at 5 µM. 96,000 compounds, 21% hits;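 active = CYP2C19 inhibition above a set limit at 5 µM in the primary screen, cut at about 50% in these data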;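 note: plate controls were negative control wells for no effect and 2.5 mM tranylcypromine positive control for full effect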
# CYP2C9 activ: human CYP2C9 activators, primary screen, biochemical, luminescence | activation factor at 5 µM | Cytochrome P450 2C9 (Homo sapiens), P11712 | 96,000 compounds, 1.4% hits | recombinant CYP2C9, luciferin-H conversion; active compounds read high; factor 1 = untreated enzyme, 0 = blocked;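 active = activation factor of 2 or more for CYP2C9 at a 5 µM dose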;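 note: 0 = sulfaphenazole-blocked wells and 1 = vehicle-only wells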
# Plk1 PBD FP: Plk1 polo box domain binding inhibitors, primary screen, biochemical, fluorescence polarization | Serine/threonine-protein kinase PLK1 (Homo sapiens), P53350 | Plk1 PBD phosphopeptide binding | 97,000 compounds, 0.13% hits | inhibition, %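 (tested at about 20 µM)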; in the data active = inhibition above about 34%, passing the limit was not always enough
# PLK1 inh conf: PLK1 kinase activity inhibitors, confirmation, biochemical, TR-FRET, duplicate runs | recombinant PLK1 kinase, TR-FRET peptide phosphorylation | shares compounds with PLK1 kinase inh | AID 744, 2007 | inhibition, % at 10 µM | 210 compounds, 20% hits;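 active = inhibition at or above 50% in each of two repeat confirmation tests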;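 note: 0% = DMSO max control and 100% = H-89 kinase-blocked min control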
# TR-FRET interf: compound interference with Plk1 assay readout, artefact control for Plk1 kinase inhibitor project, biochemical, TR-FRET, compound added post-reaction; 210 tested, under 10 active; inhibition (interference), % at 10 µM; shares compounds with PLK1 kinase inh;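 active = both duplicate runs show 50% or greater inhibition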;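 note: 0% = DMSO max control and 100% = H-89 min control inhibited reaction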
# Starred values were filed as active, the others as inactive; nt = no result shown. An excerpt weighted towards active compounds, which were near 28% of everything screened.
SMILES,PLK1 kinase inh,CYP2C9 inhib,CYP2C19 activ,CYP2C19 inh,CYP2C9 activ,Plk1 PBD FP,PLK1 inh conf,TR-FRET interf
Cc1cc(C)cc(OCC(O)CN2C(=O)NC(C)(C)C2=O)c1 (centres undefined),71.6*,44.0,0.3,72.2*,0.6,13.1,-9.5,-59.1
CC(C)n1c(SCc2ccccc2F)nc2c1c(=O)n(C)c(=O)n2C,77.8*,73.7*,0.4,59.6*,0.3,-19.4,-9.8,-60.6
COc1cccc(C(=O)n2cnnc2N)c1OC,127.5*,-16.4,1.1,-7.9,1.2,-6.8,1.3,-56.1
COc1ccccc1-c1nnc(N(C)C(=O)C2CCCO2)s1 (centres undefined),-9.8,-19.3,0.7,30.7,1.2,-16.2,nt,nt
CCOC(=O)c1c(NC(=O)c2c(-c3ccccc3)noc2C)sc(C)c1-c1ccccc1,-14.3,40.9,0.9,8.9,0.6,-8.5,nt,nt
CCN(CC)CCN1C(=O)c2ccccc2NC1c1ccc(C)cc1 (centres undefined),-17.2,-26.9,1,-0.2,1.3,-16.3,nt,nt
O=C(c1ccc(F)cc1)C1CCN(C(=O)NC2CCCCC2)CC1,-5.9,23.9,0.6,37.5,0.8,6.5,nt,nt
O=C(CN(Cc1ccccc1)S(=O)(=O)c1ccc(Br)cc1)NCc1ccco1,84.9*,66.2*,0.7,31.8,0.3,11.5,-8.3,-58.0
Cc1ccc(NC(=O)CSc2nc3nc(C)cc(C)c3c(=O)[nH]2)cc1,73.0*,34.1,0.9,9.6,0.7,-24.3,6.9,-53.6
O=C(NC1CCCCC1)C1CCN(S(=O)(=O)c2cccs2)CC1,-5.1,-21.5,1.1,-10.2,1.2,12.4,nt,nt
COc1cccc(NC(=O)CN2C(=O)COc3ccc(Cl)cc32)c1,76.3*,78.4*,0.1,91.7*,0.2,15.4,-0.2,-47.9
COCCn1c(-c2cc(OC)c(OC)c(OC)c2)nc2nc3ccccc3nc21,nt,8.7,1.1,-6.9,0.9,nt,nt,nt
C=C(C)c1cccc(C(C)(C)NC(=O)N2CCN(c3ccccn3)CC2)c1,74.3*,44.3,0.7,27.5,0.6,7.5,-8.7,-58.1
Cc1cc(C)n2cc(CSc3nnc(N)s3)nc2n1,-3.5,-5.5,1.1,-5.9,1.1,-11.8,nt,nt
COc1ccc(C(=O)NCc2nnc(SCC(=O)N3CCCCC3)o2)cc1OC,-3.0,22.2,0.7,33.1,0.8,4.2,nt,nt
CC1(C)CC(=O)c2sc(NC(=O)C3CC3)nc2C1,75.0*,29.7,1,-0.4,0.7,5.8,-2.7,-52.4
CCN(CC)c1ccc(-c2nn3c(-c4cccnc4)nnc3s2)cc1,-0.8,26.7,0.7,28.0,0.7,16.4,nt,nt
Cc1ccc(-c2noc(C3CCCN(C(=O)c4c(F)cccc4F)C3)n2)cc1 (centres undefined),124.7*,90.8*,0.2,77.8*,0.1,17.7,-7.1,-52.4
Cc1ncc([N+](=O)[O-])n1CCOC(=O)Nc1ccc(Cl)c(Cl)c1,84.5*,28.1,0.5,45.1,0.7,9.8,70.8*,-55.4
O=C(COc1ccccc1)Nc1nnc(-c2ccc(Cl)s2)o1,72.3*,49.2,0.9,13.2,0.5,-1.3,-7.4,-53.7
Nc1ncnc(Nc2cccc(C(F)(F)F)c2)n1,76.7*,-10.3,0.9,6.1,1.1,0.0,73.8*,-43.6
O=C(Cc1ccccc1)N/N=C\c1ccc(Br)o1,-1.4,-0.7,0.7,30.0,1,-17.2,nt,nt
CCOc1c(Br)ccc2c1sc1nc[nH]c(=O)c12,76.1*,-5.5,0,97.5*,1.1,-6.0,68.3*,-55.5
Nc1[nH]ncc1N=Nc1ccc(Cl)cc1,83.1*,23.0,0.6,40.0,0.8,-5.8,74.6*,-59.2
O=C(Nc1ccccc1Cl)c1cc(S(=O)(=O)N2CCCCC2)ccc1N1CCOCC1,-7.0,24.3,0.7,31.5,0.8,-2.7,nt,nt
NC(=O)CSc1nnc(-c2ccncc2)n1-c1ccc(Cl)cc1,72.7*,nt,nt,nt,nt,-0.1,-9.1,-49.2
